Reference: PubChem BioAssay AID449762 (Southern Research Specialized Biocontainment Screening …, 2010)
In all, about 330,000 compounds went through this assay and about 1,900 (0.58%) were called active. Roughly 4% stayed inconclusive and do not appear here. No stated cut-off is given here; in the data, inconclusive means inhibition above about 70% without an active follow-up result; inactive means below that. These entries were drawn from the full list. Results with a measured potency or affinity are listed apart.

assay: M. tuberculosis growth inhibition, HTS (AID 449762);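 further: bacterial growth assessed after seven days of incubation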; details: M. tuberculosis H37Rv growth inhibition, 7H9 media; at 25 µM; stronger effect = higher value

| Compound | inhibition |
| --- | --- |
| O=C1CN(C(=O)CSc2ccc(-c3ccc(F)cc3)nn2)c2ccccc2N1 | -6.46% (inactive) |
| Cc1ccnc(N=Cc2nc(-c3ccccc3Br)oc2O)c1 | 2.41% (inactive) |
| Cc1nc(CCNC(=O)c2cc(COc3ccc(F)cc3Cl)on2)sc1C | 12.2% (inactive) |
| CCCOc1ccc(-c2nc3c(c(=O)[nH]c(=O)n3Cc3ccccc3)n2CCO)cc1OCC | -0.79% (inactive) |
| COc1ccc(-c2nc3c(c(=O)[nH]c(=O)n3Cc3ccccc3)n2CCO)cc1 | -6.32% (inactive) |
| CC(C)c1nc2ccc(Br)cn2c1NC1CCCC1 | -4.28% (inactive) |
| CC(Sc1nnc(N)s1)C(=O)NNC(=O)c1cccc(Cl)c1 (stereo unspecified) | 0.75% (inactive) |
| CC1(C)C=Cc2c(ccc3c2OC[C@H](c2ccc(O)cc2O)C3)O1 | 9.89% (inactive) |
| CC1(C)C=Cc2c(ccc3c2OC[C@@H](c2ccc(O)cc2O)C3)O1 | 4.54% (inactive) |
| COc1cccc(C(=O)NC(=S)N2c3ccccc3CC2C)c1OC (stereo unspecified) | -5.31% (inactive) |
| CC1Cc2ccccc2N1C(=S)NC1CCCC1 (stereo unspecified) | -1.79% (inactive) |
| O=C(Nc1ccccc1N1CCCCC1)c1cccc(Cl)c1 | 8.39% (inactive) |
| CCC(C)c1ccc(S(=O)(=O)N2CCN(CC(O)CN3CCOCC3)CC2)cc1 (stereo unspecified) | -16.5% (inactive) |
| CCCOc1ccc(-c2cn3ccccc3n2)cc1[N+](=O)[O-] | 2.24% (inactive) |
| COc1ccc2c(c1)CC/C(=C/c1cc(OC)c(OC)c(OC)c1)C2=O | 50% (inactive) |
| COc1ccc2c(c1)C(=O)/C(=C/C=C/c1ccccc1)CC2 | 6.15% (inactive) |
| CC1CCCN(CCCNC(=O)c2ccc(NC(=O)C3=CSCCO3)cc2)C1 (stereo unspecified) | -0.6% (inactive) |
| O=C(Nc1ccc(C(=O)NCCCN2CCN(c3ccccc3)CC2)cc1)C1=CSCCO1 | 4.06% (inactive) |
| CC(=O)Nc1ccc(NC(=O)CCCSc2nc3ccccc3s2)cc1 | 0.37% (inactive) |
| COCCN=c1scc(-c2ccc3c(c2)NC(=O)CO3)n1/N=C(\C)c1ccc(O)cc1 | 6.92% (inactive) |
| COCC(C)n1c(-c2ccc3c(c2)NC(=O)CO3)csc1=Nc1ccc(OC(F)F)cc1 (stereo unspecified) | 5.17% (inactive) |
| CC(=O)N1CCN(S(=O)(=O)c2cccc(C(=O)NC3CCCC3)c2)CC1 | -8.08% (inactive) |
| O=C(Nc1ccccc1C1CC1)c1cccs1 | -3.36% (inactive) |
| CCc1cccc2c(C(=O)CN3C(=O)NC4(CCCCCC4)C3=O)c[nH]c12 | -3.22% (inactive) |

| Compound | inhibition |
| --- | --- |
| CN(Cc1cn(C)nc1-c1ccc(Oc2ccccc2)cc1)CC1COCCO1 (stereo unspecified) | 8.39% (inactive) |
| O=C(NCc1cccnc1)c1ccc(Cl)c(Cl)c1 | 3.71% (inactive) |
| O=C(CN1C(=O)/C(=C/c2ccccc2F)Sc2ccccc21)NCc1cccnc1 | 14.8% (inactive) |
| CC(C)CCNC(=O)Cc1csc(-c2ccccc2)n1 | -12% (inactive) |
| COc1ccc(CC(NC(C)=O)C(=O)NC2CCN(c3c4c(nc5ncnn35)CCC4)CC2)cc1 (stereo unspecified) | -5.34% (inactive) |
| Cc1ccc(OCC(=O)NC(C)c2ccc(Cl)c(Cl)c2)c([N+](=O)[O-])n1 (stereo unspecified) | -3.43% (inactive) |
| CC(=O)NC(C)c1ccc(Cl)c(Cl)c1 (stereo unspecified) | 7.59% (inactive) |
| CCOC(=O)Cc1csc(NS(=O)(=O)Cc2ccccc2)n1 | -4.69% (inactive) |
| Cc1ccc2cccc(OCC(=O)NCCC3=CCCCC3)c2n1 | 37.1% (inactive) |
| Cc1ccc(C(=O)N/C(=C\c2cccs2)C(=O)N2CCN(C)CC2)cc1C | 0.74% (inactive) |
| CN1C(=O)[C@H]2[C@@H](/C=C/c3ccccc3)N3C(=O)CN(Cc4ccccn4)C(=O)[C@@]3(Cc3ccccc3)[C@H]2C1=O | -6.69% (inactive) |
| COc1ccc2nc(C3CCCCC3)nc(C3CCCCC3)c2c1 | 0.84% (inactive) |
| COc1ccc(-c2nc(C3CCCCC3)c3cc(OC)ccc3n2)cc1 | 8.29% (inactive) |
| O=C(NCCC1=CCCCC1)C1CCN(S(=O)(=O)c2ccccc2C(F)(F)F)CC1 | -3.46% (inactive) |
| COCCOc1cc(NC(=O)c2ccccc2)c(Cl)cc1Cl | 15% (inactive) |
| Nc1c(-c2ccc(Cl)cc2)cnc2c(-c3ccccc3)cnn12 | -2.52% (inactive) |
| CC(=O)c1cnc2c(-c3ccc(Cl)cc3)cnn2c1C | -5.22% (inactive) |
| COc1ccccc1NC(=O)CSc1nc2ccccc2c(=O)n1C | 0.03% (inactive) |
| COc1ccc(-c2nn(-c3ccccc3)cc2CNC(=O)c2cccc([N+](=O)[O-])c2)cc1 | 8.99% (inactive) |
| c1cncc(-c2ccc3ncnc(NCc4cccs4)c3c2)c1 | 0.82% (inactive) |
| CCOC(=O)N1CCN(CCC(=O)Nc2ccc(OC(F)(F)F)cc2)CC1 | 18.8% (inactive) |
| Cc1ccc(CNC(=O)NC2CCCCC2)cc1 | -3.64% (inactive) |
| Cc1cc2cc(CNC(=S)NC3CCCCC3)ccc2[nH]1 | 4.14% (inactive) |
| Cc1ccc(N2C(=O)N(CC(=O)Nc3ccc(C)cc3Cl)C(=O)C2C)cc1 (stereo unspecified) | -3.9% (inactive) |

| Compound | inhibition |
| --- | --- |
| Cc1ccc2cccc(N)c2n1 | 1.54% (inactive) |
| Cc1ccc2c(C)ccc(O)c2n1 | -1.61% (inactive) |
| COc1ccc(CC(=O)N2CCC3(CC2)NCCc2[nH]cnc23)cc1 | 2.98% (inactive) |
| O=C(c1ccoc1)N1CCCC(N2CCN(c3ccc(F)cc3)CC2)C1 (stereo unspecified) | -11.5% (inactive) |
| COc1ccccc1N1CCN(C2CCCN(C(=O)c3cccc(-c4ccco4)c3)C2)CC1 (stereo unspecified) | 2.87% (inactive) |
| CCOc1ccc(C2OC(=O)Cc3cc(OC)c(OC)cc32)cc1 (stereo unspecified) | -2.13% (inactive) |
| Cc1cccc(N2CCN(S(=O)(=O)c3cn(C)cn3)CC2)c1C | -3.87% (inactive) |
| Nc1cc(Cl)ccc1Oc1ccccc1 | -2.47% (inactive) |
| Nc1cc(Cl)ccc1Oc1ccc(Cl)cc1 | 4.14% (inactive) |
| O=C(CNC(=O)c1cnccn1)Nc1ccc(F)c(F)c1F | -5.9% (inactive) |
| CN(CC(=O)Nc1ccc(F)c(F)c1F)c1ncnc2sccc12 | 1.29% (inactive) |
| COCCN(C(=O)/C=C/c1ccccc1)c1c(N)n(Cc2ccccc2)c(=O)[nH]c1=O | -1.36% (inactive) |
| O=CC1=C(N2CCOCC2)/C(=C\c2ccccc2)CC1 | -3.36% (inactive) |
| O=C(O)c1ccc(N/N=C/C2=C(N3CCOCC3)C(=C\c3ccccc3)/CC2)cc1 | 0.66% (inactive) |
| O=C(Cc1ccccc1)NNC1CC(=O)N(c2ccc(Br)cc2)C1=O (stereo unspecified) | 0.86% (inactive) |
| O=C(NNC1CC(=O)N(c2ccc(Br)cc2)C1=O)c1cccnc1 (stereo unspecified) | 1.55% (inactive) |
| Cc1nn(C(C)C(=O)NCCCN(Cc2ccccc2)C(C)C)c(=O)c2c1sc1ccccc12 (stereo unspecified) | -3.36% (inactive) |
| C=CCC1c2cccc(C(=O)O)c2C(=O)N1c1cccc(C)c1 (stereo unspecified) | 0.68% (inactive) |
| Cc1cccc(Nc2nc(-c3ccc(O)cc3O)cs2)n1 | 6.03% (inactive) |
| CCOC(=O)C1CCN(c2ncnc3c2cnn3-c2ccc(Cl)cc2)CC1 | 5.45% (inactive) |
| COc1ccc(-n2ncc3c(N4CCC(C(N)=O)CC4)ncnc32)cc1 | 2.74% (inactive) |
| O=C(c1cnn(Cc2ccccc2)c1)N1CCN(S(=O)(=O)/C=C/c2ccccc2)CC1 | 6.35% (inactive) |
| COCC(=O)Nc1sc2c(c1C(=O)OC)CCC(C)C2 (stereo unspecified) | 9.87% (inactive) |
| COC(=O)c1c(NC(=O)CN2CCOCC2)sc2c1CCC(C)C2 (stereo unspecified) | 3.32% (inactive) |

| Compound | inhibition |
| --- | --- |
| COCC(=O)Nc1cccc(-c2ccc3nncn3n2)c1 | 0.62% (inactive) |
| CCCCCc1ccc(-c2cn(CC3CCCCC3)nn2)cc1 | 5.3% (inactive) |
| CCn1cc(C(=O)NC(=S)Nc2ccccc2Br)cn1 | -4.11% (inactive) |
| CCn1c(C)nc2cc(C(=O)NNC(=O)Nc3cccc(Cl)c3)ccc21 | 2.59% (inactive) |
| CCn1c(C)c(C)c2cc(C(=O)NC3CCCCCC3)ccc21 | 0.46% (inactive) |
| COc1ccc(-c2cc(C(=O)N/N=C/c3cccnc3)c3ccccc3n2)cc1 | -8.58% (inactive) |
| CC(C)=CC(=O)N1CC[C@@H](N2CCN(c3ccccc3F)CC2)[C@H](O)C1 | -5.32% (inactive) |
| COc1ccccc1/C=N/Nc1cc(C)nc2ccc(C)cc12 | -11.1% (inactive) |
| COc1ccc(/C=N/Nc2nc(C)cc(-c3ccccc3)n2)c(OC)c1 | 7.29% (inactive) |
| CC(C)Oc1cccc(OCCN2C(=O)c3ccccc3C2=O)c1 | 7.3% (inactive) |
| NC(=S)NNc1ccnc2cc(Cl)ccc12 | 41.1% (inactive) |
| NC(=S)NNC(=O)Nc1ccc(Cl)c(Cl)c1 | -11.5% (inactive) |
| CCOc1ccccc1N1CCN(CC(O)COCc2cccs2)CC1 (stereo unspecified) | 7% (inactive) |
| C=CCn1c(CCCOc2ccc(Cl)cc2Cl)nnc1SCC(=O)Nc1nccs1 | -6.64% (inactive) |
| O=C(O)/C=C/C(=O)N1CCN(Cc2ccc3c(c2)OCO3)CC1 | -4.14% (inactive) |
| O=C(/C=C/c1cccs1)N1CCN(Cc2ccc3c(c2)OCO3)CC1 | 49.9% (inactive) |
| C=CCn1c(SCC(=O)N(CC)CC)nc(O)cc1=O | 1.96% (inactive) |
| COc1cccc(/C=N/NC(=O)CNC(=O)/C=C\c2ccccc2)c1O | 0.24% (inactive) |
| O=C(Nc1ccccc1Cl)c1ccc(Cl)cc1Cl | 64.5% (inactive) |
| O=C(O)CCCCCN1C(=O)CSC1=S | -1.88% (inactive) |
| O=C(O)CN1C(=O)CSC1=S | 3.79% (inactive) |
| O=C(CN1CCN(Cc2ccccc2F)C1=O)NCC1CCCO1 (stereo unspecified) | 1.03% (inactive) |
| O=C(CCc1c[nH]c2ccccc12)OCC(=O)N1CCN(S(=O)(=O)c2ccccc2)CC1 | 43.2% (inactive) |
| Cc1ccc(S(=O)(=O)N2CCN(C(=O)CCc3c[nH]c4ccccc34)CC2)cc1 | -4.25% (inactive) |
